Test results: PubChem BioAssay AID1224921 (Broad Institute, 2016)
Among all 1,400 compounds or so, about 350 (25%) were called active. Another 2% or so got no clear call; they are omitted. How the calls were made is not given here. Not all results are given here. Results with a measured potency or affinity are listed apart.

assay: C. difficile growth inhibition, confirmation, 4-point retest (AID 1224921); settings: Clostridioides difficile clinical isolate growth, OD600, 24 h, active compounds read low; at 30 µM unless noted;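 further: plate controls were DMSO wells for no effect and levofloxacin 16 µg/mL wells for full effect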

Max activity, inactive:
C[C@@H]1CN([C@H](C)CO)C(=O)c2cc(NC(=O)Nc3ccc4c(c3)OCO4)ccc2O[C@H]1CN(C)Cc1ccccc1 22.6%
COc1ccc(NC(=O)N[C@H]2C=C[C@@H](CC(=O)NC3CCCCC3)O[C@H]2CO)cc1 -14.6% [at 1.95 µM]
COc1ccc(CN(C)C[C@H]2OCCCC[C@@H](C)Oc3ccc(NC(=O)Nc4ccc(F)cc4)cc3C(=O)N([C@@H](C)CO)C[C@@H]2C)cc1 19.8% [at 8 µM]
COCC#Cc1ccc2c(c1)O[C@H](CN(C)C)[C@@H](C)CN([C@H](C)CO)S2(=O)=O 7.09%
CO[C@H]1CN(C)C(=O)c2cc(NC(=O)c3ccccc3)ccc2OC[C@@H](C)N(C)C[C@@H]1C -8.25% [at 8 µM]
C[C@@H]1CN([C@@H](C)CO)C(=O)c2c(c3ccccc3n2C)-c2ccccc2CO[C@@H]1CN(C)S(=O)(=O)c1cccc(F)c1 6.96% [at 8 µM]
C[C@H](CO)N1C[C@H](C)[C@H](CN(C)C(=O)[C@H](C)c2ccccc2)OCc2ccccc2-c2ccccc2C1=O 12.5% [at 1.95 µM]
C[C@@H]1CN([C@H](C)CO)C(=O)c2cccc(NC(=O)Nc3ccc(C(F)(F)F)cc3)c2O[C@H]1CN(C)C(=O)Nc1ccccc1 25.7% [at 8 µM]
C[C@H](CO)N1C[C@H](C)[C@@H](CN(C)C(=O)Nc2ccccc2)Oc2c(NC(=O)Nc3ccc(C(F)(F)F)cc3)cccc2C1=O 46.6% [at 8 µM]
C[C@@H]1CN([C@@H](C)CO)C(=O)c2cccc(NC(=O)Nc3ccc(C(F)(F)F)cc3)c2O[C@H]1CN(C)C(=O)Nc1cccc2ccccc12 30.6% [at 1.95 µM]
C[C@@H]1CN([C@@H](C)CO)C(=O)c2cccc(NC(=O)Nc3ccc(C(F)(F)F)cc3)c2O[C@H]1CN(C)C(=O)Nc1ccccc1 29.3%
C[C@@H]1CN([C@H](C)CO)C(=O)c2cccc(NC(=O)Nc3ccc(C(F)(F)F)cc3)c2O[C@@H]1CN(C)C(=O)Nc1cccc2ccccc12 40.5% [at 1.95 µM]
C[C@H]1CN([C@@H](C)CO)S(=O)(=O)c2ccc(-c3ccccc3F)cc2O[C@@H]1CN(C)Cc1ccncc1 27%
C[C@H](CO)N1C[C@H](C)[C@@H](CN(C)C(=O)C2CCCCC2)Oc2ncc(-c3ccccc3F)cc2C1=O -11.4% [at 8 µM]
C[C@H]1CN([C@@H](C)CO)C(=O)Cc2cc(NS(C)(=O)=O)ccc2O[C@H]1CN(C)Cc1ccccc1 10.4%
COc1ccccc1C(=O)Nc1ccc2c(c1)OC[C@@H](C)N(CC1CC1)C[C@@H](C)[C@H](OC)CN(C)C2=O 19.1%
CO[C@@H]1CN(C)C(=O)c2ccc(NC(=O)c3nc4ccccc4s3)cc2OC[C@@H](C)N(Cc2ccncc2)C[C@H]1C 30.6%
CCCC#Cc1ccc2c(c1)O[C@H](CN(C)Cc1ccncc1)[C@H](C)CN([C@H](C)CO)S2(=O)=O 6.31%
C[C@@H]1CN([C@H](C)CO)C(=O)c2cccc(NC(=O)Nc3ccc4c(c3)OCO4)c2O[C@H]1CN(C)S(=O)(=O)c1ccc(Cl)cc1 -12.1% [at 8 µM]
CC(C)CC#Cc1ccc2c(c1)O[C@@H](CN(C)Cc1cccnc1)[C@H](C)CN([C@@H](C)CO)S2(=O)=O 42%
COc1ccccc1C#Cc1ccc2c(c1)O[C@H](CN(C)Cc1ccncc1)[C@@H](C)CN([C@@H](C)CO)S2(=O)=O 48.6%
CCCNC(=O)N(C)C[C@@H]1Oc2cc(C#Cc3ccccn3)ccc2S(=O)(=O)N([C@@H](C)CO)C[C@H]1C 9.97%
CO[C@H]1O[C@H](CO)[C@@H](OC(=O)Nc2ccc3c(c2)OCO3)[C@H](OC(=O)Nc2ccccc2)[C@H]1OC(=O)Nc1ccccc1 10.7%
CCC(=O)N[C@H]1C=C[C@@H](CC(=O)OC)O[C@@H]1CO -10.5%
CN1C(=O)c2cc(NC(=O)Cc3ccccc3)ccc2OC[C@H]2O[C@@H](CC(=O)NCC3CC3)CC[C@H]21 -7.83%
O=C(C[C@@H]1C[C@@H]2c3cc(NC(=O)Nc4ccc(C(F)(F)F)cc4)ccc3O[C@@H]2[C@H](CO)O1)NCc1ccc(Cl)cc1 27.7%
CCC(=O)Nc1ccc2c(c1)OC[C@H](C)N(CC1CCCCC1)C[C@@H](C)[C@@H](OC)CN(C)C2=O 8.81%
CCCN1[C@@H]2c3ccc(-c4ccc(F)cc4)c(=O)n3C[C@@H]2[C@@H](CO)[C@@H]1C(=O)N[C@@H](C)c1ccccc1 -8.45%
COc1ccccc1-c1ccc2c(c1)O[C@@H](CN(C)C(=O)c1ccccc1)[C@@H](C)CN([C@@H](C)CO)S2(=O)=O 29.9%
COCC(=O)Nc1ccc2c(c1)OC[C@H](C)N(Cc1ccccc1)C[C@@H](C)[C@@H](OC)CN(C)C2=O 5.39%
CCCC(=O)Nc1ccc2c(c1)C(=O)N(C)C[C@H](OC)[C@@H](C)CN(S(=O)(=O)c1cn(C)cn1)[C@@H](C)CO2 -11.7%
C[C@H]1CCCCO[C@@H](CN(C)Cc2ccc(C(=O)O)cc2)[C@@H](C)CN([C@@H](C)CO)C(=O)c2cc(NC(=O)Nc3ccc4c(c3)OCO4)ccc2O1 -7.43%
CCC(=O)N(C)C[C@@H]1Oc2cc(C#CCC3CCCC3)ccc2S(=O)(=O)N([C@H](C)CO)C[C@H]1C 29.4%
COc1cc(O)c2c(c1)oc(=O)c1c3cc(O)c(O)cc3oc21 14.5%
CNC(=O)C[C@H]1CC[C@H]2[C@H](COc3ccc(NC(=O)c4ccccc4F)cc3C(=O)N2C)O1 -13.3% [at 1.95 µM]
CNC(=O)C[C@@H]1CC[C@H]2[C@@H](COc3ccc(NC(=O)c4ccccc4F)cc3C(=O)N2C)O1 -11.2% [at 1.95 µM]
O=C(Nc1ccc2c(c1)OCO2)N[C@@H]1C=C[C@H](CC(=O)N2CCN(c3ccccc3)CC2)O[C@H]1CO 18.2%
CO[C@@H]1CN(C)C(=O)c2ccc(NC(=O)c3ccc(F)cc3)cc2OC[C@H](C)N(C(=O)CN(C)C)C[C@@H]1C -20.6% [at 1.95 µM]
CNC[C@H]1Oc2cc(-c3ccccc3F)ccc2S(=O)(=O)N([C@H](C)CO)C[C@H]1C 25.6%
C[C@@H]1CN([C@H](C)CO)C(=O)Cc2cc(NC(=O)C3CC3)ccc2O[C@@H]1CN(C)Cc1ccc(-c2ccccc2)cc1 43.1% [at 35 µM]
CC(C)C#Cc1ccc2c(c1)O[C@H](CN(C)Cc1ccncc1)[C@@H](C)CN([C@H](C)CO)S2(=O)=O 51.9%
CO[C@H]1CN(C)C(=O)c2cc(NC(=O)Nc3ccccc3F)ccc2OC[C@@H](C)N(CC2CC2)C[C@@H]1C -19.6% [at 1.95 µM]
CO[C@@H]1CN(C)C(=O)c2ccc(NC(C)=O)cc2OC[C@@H](C)N(Cc2cccc(F)c2)C[C@@H]1C 16.8%
CCS(=O)(=O)Nc1ccc2c(c1)C(=O)N(C)C[C@@H](OC)[C@H](C)CN(CC1CCCC1)[C@H](C)CO2 -10.9% [at 1.95 µM]
C[C@@H]1CN([C@H](C)CO)S(=O)(=O)c2ccc(C#CCC3CCCC3)cc2O[C@H]1CN(C)C(=O)CC1CC1 15.9%
COc1cccc(NC(=O)N[C@H]2CC[C@H](CC(=O)Nc3ccc(-c4ccccc4)cc3)O[C@H]2CO)c1 32.5%
COc1cccc(-c2ccc3c(c2)O[C@@H](CN(C)Cc2cccnc2)[C@H](C)CN([C@H](C)CO)S3(=O)=O)c1 34.9%
C[C@@H]1CN([C@H](C)CO)C(=O)c2cccc(NC(=O)c3nc4ccccc4s3)c2O[C@H]1CN(C)Cc1ccc2c(c1)OCO2 20.2%
O=C(C[C@H]1C[C@H]2c3cc(NC(=O)C4CCC4)ccc3O[C@H]2[C@H](CO)O1)NCCc1ccccc1 -11.7% [at 1.95 µM]
CCC(=O)N1C[C@H](C)[C@H](OC)CN(C)C(=O)c2ccc(NC(=O)Nc3ccc(Cl)cc3)cc2OC[C@H]1C 20%
Cc1ccccc1S(=O)(=O)NCC[C@H]1CC[C@H](NC(=O)Nc2cccc(Cl)c2)[C@H](CO)O1 6.17% [at 35 µM]
CCC(=O)N[C@@H]1CC[C@H](CC(=O)NCc2ccccc2F)O[C@@H]1CO -16.5% [at 8 µM]
CCC(=O)N[C@H]1CC[C@H](CC(=O)NCc2ccccc2F)O[C@H]1CO -6.85% [at 0.5 µM]
CCC(=O)N[C@@H]1CC[C@@H](CC(=O)NCc2ccccc2F)O[C@@H]1CO -13% [at 8 µM]
N#C[C@H]1[C@H](c2ccc(C#Cc3ccccc3F)cc2)[C@@H](CO)N1C(=O)C1CCC1 26.9%
C[C@@H]1CN([C@H](C)CO)S(=O)(=O)c2ccc(C#CC3CCCCC3)cc2O[C@@H]1CN(C)Cc1cccnc1 42.2%
CO[C@H]1CN(C)C(=O)c2ccc(NC(=O)c3ccc(F)cc3)cc2OC[C@H](C)N(C(=O)CN(C)C)C[C@@H]1C -12.9%
COc1ccccc1C#Cc1ccc2c(c1)O[C@@H](CN(C)Cc1cccnc1)[C@H](C)CN([C@H](C)CO)S2(=O)=O 35.7%
